Experimental data taken from the OligoGym collection.

The sequences below were run against FEZ1 (assay: pooled miR-30 sensor sort-seq; sequence = guide strand). Conditions: shRNA.

Compared with TTTATTTCAAAATTAGTCTTAA, TGAACCTCAATAAGCACCGTGA is higher in sensor-assay potency score (higher = more potent): -0.684 for the first, -0.29 for the second.

Compared with TGAACCATAGAAACACTGGGGC, TTCTCGTAAGGAATGACTGTGT is lower in sensor-assay potency score (higher = more potent): 0.345 for the first, -0.149 for the second.

Compared with TTGTCTGTCAGAGCATCCCAAA, TTGAAGCTGATTATTTCGGAAG is higher in sensor-assay potency score (higher = more potent): -1.44 for the first, -0.859 for the second.

Going from ATGAACCATAGAAACACTGGGG to ATTACTAGCACTAGAAGCCAAC, the sensor-assay potency score (higher = more potent) falls from -0.474 to -1.45.

TCAAACTCCAGCTCGTCCCGGC was tested, and the sensor-assay potency score (higher = more potent) was 0.386.

Each sequence was assayed against FFAR2 in the same assay as above. Conditions: shRNA.

First: TCGTGTTCAAGTATTGAACGAT
Second: TTTTTCTCTGGTGATACCCCAC
The sensor-assay potency score (higher = more potent) of the first is lower: -0.455 for the first, -0.286 for the second.

First: TAGATGCTGCTGTAGAAGCCAA
Second: TAAGCCATGAGGATCAAGGAGC
The sensor-assay potency score (higher = more potent) of the first is higher: -0.865 for the first, -1.02 for the second.

Compared with TGAGTGAACTGAACACCACGGC, TTGAGTGAACTGAACACCACGG is higher in sensor-assay potency score (higher = more potent): 0.269 for the first, 0.516 for the second.

Compared with TTCTCCTTGACCCACACCCCTG, TAGCAGGTAATTTCATTGCCAC is higher in sensor-assay potency score (higher = more potent): -1.59 for the first, -0.783 for the second.

Going from TTATCGGTGAAGTTCTCGTAGC to TTCATTGCCACTTCTGACCTGC, the sensor-assay potency score (higher = more potent) rises from -0.593 to 0.752.

Compared with TCGGTGAAGTTCTCGTAGCAGG, TCTCGTAGCAGGTAATTTCATT is higher in sensor-assay potency score (higher = more potent): -0.822 for the first, -0.802 for the second.

These sequences were tested against FGA in the same assay as above. Conditions: shRNA.

First: TTCTATGACTTTGCGCTTCAGG
Second: TCAAAGACTAATATGTCTCAGG
The sensor-assay potency score (higher = more potent) of the first is lower: -0.597 for the first, -0.257 for the second.

Going from TAGACTTCTGCACAGTTCTCTT to TTCAGTGATCCATCCATTCTTT, the sensor-assay potency score (higher = more potent) rises from -0.561 to -0.0325.

Compared with AACATTTTTCTGCAGAAGCTGG, TTCAGGACTTCAATTCTGCTTC is higher in sensor-assay potency score (higher = more potent): -0.95 for the first, -0.0905 for the second.

Going from TCAATCAACCCTTTCATCCTGC to TAACTCCATTCTCATCTGCGGC, the sensor-assay potency score (higher = more potent) falls from 0.452 to -1.53.

Compared with TGTCTTTCCACAACCCTTGGGC, TTGATTGACTTCATCAATCAAC is lower in sensor-assay potency score (higher = more potent): 0.289 for the first, -0.764 for the second.

First: TATTGTTCTTCTGATATTCAAA
Second: TTTTTCTATGACTTTGCGCTTC
The sensor-assay potency score (higher = more potent) of the first is lower: -1.2 for the first, -0.192 for the second.

Compared with TTTAGCTACAGTACAAAGGATA, TTGACTTCATCAATCAACCCTT is higher in sensor-assay potency score (higher = more potent): -0.909 for the first, -0.0172 for the second.

Compared with TGTAGTTCCAGTCTTCATCAGA, TAAAATTCAGTGATCCATCCAT is higher in sensor-assay potency score (higher = more potent): -0.66 for the first, 0.455 for the second.

First: TAAGTCTTTGGCAATGACCTGT
Second: TTAGGTTGTAGAGAATCTCAAC
The sensor-assay potency score (higher = more potent) of the first is higher: 0.441 for the first, -0.726 for the second.

Sequence TTGTAGTCTTGCCAGGTCCGGT has a sensor-assay potency score (higher = more potent) of -0.917.
